Experimental data from PubChem BioAssay AID1825 (The Scripps Research Institute Molecular Screening Center, 2009).
Hit rate of the full screen: of about 290,000 compounds, about 2,300 (0.79%) were called active. Cut-off read from the data, not from the text of the source: active = inhibition above about 22%; inactive = the rest. This excerpt belongs to a sample that is enriched for actives.

Test: cytotoxicity in IEC-6 intestinal epithelial cells, primary screen, cytotoxicity control for KLF5 inhibitor project, cell-based, luminescence (AID 1825);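 note: 0% = plate median of test compound wells and 100% = cytotoxic reference compound wells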
Details: IEC-6 cytotoxicity, luminescence viability; at 5 µM; stronger effect = higher value

With `NS(=O)(=O)c1cccnc1Nc1cccc(Cl)c1` as the compound, how does the inhibition read?
The inhibition was -0.6% (inactive).

With `CCC(=C/c1sc2ccc3ccccc3c2[n+]1C)/C=C1\Sc2ccc3ccccc3c2N1C` as the compound, how does the inhibition read?
The inhibition was 32.2% (active).

Which inhibition does the source give for `CC(=O)NC(Cc1c[nH]c2ccccc12)C(=O)NCCc1ccccc1` (stereo not drawn) here?
The inhibition was -0.3% (inactive).

With `Cc1ccc(/C=C2\CCn3c2nc2cc(C(=O)O)ccc2c3=O)c(C)c1` as the compound, how does the inhibition read?
Its inhibition is 1.8% (inactive).

For `O=C(c1ccc(S(=O)(=O)N2CCCC2)cc1)N1CCN(c2ccccc2F)CC1`, which inhibition is on record?
The inhibition was 2.3% (inactive).

For `COc1ccc(Cl)cc1NC(=O)CN(C)Cc1ccc(OC)c(OC)c1`, which inhibition is on record?
The inhibition was 5.1% (inactive).

For `CC(C)c1ccc(Cc2nnc(NCCCO)[nH]c2=O)cc1`, which inhibition is on record?
Its inhibition is 3.6% (inactive).

Which inhibition does the source give for `CCC(=O)Nc1ccc(C(=O)NNC(=O)c2ccc(Cl)cc2)cc1` here?
Its inhibition is 2.4% (inactive).

With `COc1ccc(C)cc1Nc1nc(C)nc2c1oc1ccccc12` as the compound, how does the inhibition read?
The inhibition was 34.1% (active).

With `COc1ccc(/C=N/Nc2nc3ccccc3c(=O)[nH]2)cc1` as the compound, how does the inhibition read?
The inhibition was 1.1% (inactive).

With `O=C(CNC(=O)c1cccs1)N/N=C/c1cccc(Br)c1` as the compound, how does the inhibition read?
Its inhibition is -5.3% (inactive).

Which inhibition does the source give for `Cc1cc(-c2ccc(C)c(S(=O)(=O)NCCCN(Cc3ccccc3)C(C)C)c2)on1` here?
Its inhibition is 6.1% (inactive).

With `CN(c1ccccc1)S(=O)(=O)c1ccc(Cl)c(C(=O)OCC(=O)NCc2ccco2)c1` as the compound, how does the inhibition read?
The inhibition was -4.1% (inactive).

Which inhibition does the source give for `COc1ccc(Oc2cn[nH]c2-c2ccc(OC)cc2O)cc1` here?
Its inhibition is 0% (inactive).

For `O=C1C(Cc2ccc(O)cc2)NC(=S)N1Cc1ccccc1` (stereo not drawn), which inhibition is on record?
The inhibition was -3.3% (inactive).

Which inhibition does the source give for `CC(C)(C)n1nnnc1C(c1ccccc1F)N1CCN(C(=O)c2ccco2)CC1` (stereo not drawn) here?
The inhibition was -4.7% (inactive).

For `O=[N+]([O-])c1cccc(Nc2c3ccccc3nc3ccccc23)c1`, which inhibition is on record?
Its inhibition is -0.9% (inactive).

With `COc1ccccc1CCNS(=O)(=O)c1cn(C)nc1C` as the compound, how does the inhibition read?
Its inhibition is -1.7% (inactive).

For `CCCOn1c(-n2nc(C)cc2C)nc2ccccc2c1=O`, which inhibition is on record?
Its inhibition is 54.7% (active).

With `CCc1nn(CCCC(=O)Nc2ccc(C)cc2C)c(=O)c2cc3occc3n12` as the compound, how does the inhibition read?
The inhibition was -4.9% (inactive).

For `COc1cccc2sc(N(CCCN(C)C)C(=O)C(c3ccccc3)c3ccccc3)nc12`, which inhibition is on record?
The inhibition was 3.5% (inactive).

For `COc1cccc(/C=N/Nc2ccc(Cl)nn2)c1`, which inhibition is on record?
The inhibition was -3.1% (inactive).

For `C/C(=N\N(C)C)c1ccc(OCCOc2ccc([N+](=O)[O-])cc2)cc1`, which inhibition is on record?
Its inhibition is 2.8% (inactive).

Which inhibition does the source give for `Cc1ccc(-c2csc(NC3OC(=O)c4ccccc43)n2)cc1` (stereo not drawn) here?
The inhibition was 34.7% (active).

With `CC(C)c1cc(C(=O)N/N=C/c2ccoc2)c(O)c(C(C)C)c1` as the compound, how does the inhibition read?
The inhibition was -1.3% (inactive).

With `COc1cccc2sc(N(CCCN(C)C)C(=O)CCS(=O)(=O)c3ccccc3)nc12` as the compound, how does the inhibition read?
Its inhibition is 50% (active).

With `S=C(c1ccc(-c2ccccc2)o1)N1CCCCC1` as the compound, how does the inhibition read?
Its inhibition is 1.6% (inactive).

Which inhibition does the source give for `Cc1ccc(N2C(=O)C(Cc3ccccc3)NC2=S)cc1` (stereo not drawn) here?
The inhibition was 24.6% (active).

Which inhibition does the source give for `COc1ccccc1-c1nnc(NC(=O)c2cccc(N3C(=O)CCC3=O)c2)o1` here?
The inhibition was -5.8% (inactive).

With `CCCCCCn1c(CN2CCCCC2)nc2c1c(=O)n(C)c(=O)n2C` as the compound, how does the inhibition read?
Its inhibition is -2.7% (inactive).

For `COc1ccccc1Oc1ccc(N2CC(C(=O)OCC(=O)c3ccc(F)cc3)CC2=O)cc1` (stereo not drawn), which inhibition is on record?
The inhibition was -7.2% (inactive).

Which inhibition does the source give for `Cc1cccc(NC(=O)C(C)SCc2ccccc2)c1` (stereo not drawn) here?
Its inhibition is 0.6% (inactive).

Which inhibition does the source give for `CCOn1c(SC(C)C)nc2ccccc2c1=O` here?
The inhibition was -3.8% (inactive).

For `Cc1ccc(-c2nn(-c3ccccc3)cc2/C=C2\SC(=S)N(CCCCCC(=O)O)C2=O)o1`, which inhibition is on record?
Its inhibition is -8.8% (inactive).

For `CC(C)(C)Nc1nc(-c2ccccn2)nc2ccccc12`, which inhibition is on record?
Its inhibition is 91.3% (active).

With `CCCCCCCCn1c2c(c(=N)c3c1CCC3)CCCC2` as the compound, how does the inhibition read?
Its inhibition is 47.1% (active).

Which inhibition does the source give for `NC(=O)Cn1cc(/C=N\NS(=O)(=O)c2ccccc2)c2ccccc21` here?
Its inhibition is 1.4% (inactive).

For `CCC1CCCCN1C(=O)CSc1nc2c(c(=O)n1C)SC(C)C2` (stereo not drawn), which inhibition is on record?
Its inhibition is 0% (inactive).

With `Cc1cccc2sc(N(CCCN(C)C)C(=O)CCS(=O)(=O)c3ccccc3)nc12` as the compound, how does the inhibition read?
The inhibition was 11.3% (inactive).

Which inhibition does the source give for `COc1cccc(C(=O)Nc2ccc(N3CCCC3)cc2)c1` here?
The inhibition was 24.2% (active).

Which inhibition does the source give for `O=C(Nc1ccccc1Cl)Nn1cnnc1` here?
The inhibition was 0.2% (inactive).

With `Cc1ccc(-c2csc(NNC(=O)c3ccccc3)n2)cc1` as the compound, how does the inhibition read?
The inhibition was -1.4% (inactive).

For `Cc1ccc(Oc2nc(-c3ccccn3)nc3ccccc23)cc1`, which inhibition is on record?
The inhibition was 8.9% (inactive).

With `CCOc1c(Nc2cccc(Cl)c2)c(=O)c1=O` as the compound, how does the inhibition read?
Its inhibition is 23.4% (active).

Which inhibition does the source give for `COc1ccc(-c2cc(C(F)(F)F)nc(SCC(=O)Nc3ccc4c(c3)OCO4)n2)cc1OC` here?
The inhibition was 3% (inactive).

Which inhibition does the source give for `CCC1=Nc2cc(C(=O)NCCN3CCCC3)ccc2Sc2ccc(C)cc21` here?
Its inhibition is 2.7% (inactive).

With `O=C(C1CCCO1)N1CCC(c2nc3ccccc3[nH]2)CC1` (stereo not drawn) as the compound, how does the inhibition read?
Its inhibition is -5.3% (inactive).

For `Cc1cccc(NC(=O)c2sc(-c3ccccc3)nc2-c2ccc([N+](=O)[O-])cc2)c1`, which inhibition is on record?
Its inhibition is -10% (inactive).

With `COc1ccc(/C=N/N(C)C2=NS(=O)(=O)c3ccccc32)cc1OC` as the compound, how does the inhibition read?
Its inhibition is -2.2% (inactive).

For `O=C(N/N=C\c1cc2c(cc1Cl)OCO2)c1ccc(Br)s1`, which inhibition is on record?
The inhibition was 0.3% (inactive).

With `Cc1ccc(OCC(=O)Nc2ccc(N3CCN(C(=O)c4ccco4)CC3)cc2)c(C)c1` as the compound, how does the inhibition read?
Its inhibition is -14.8% (inactive).

With `CCCC(=O)Nc1nc2ccc(NC(=O)c3c(F)c(F)c(OC)c(F)c3F)cc2s1` as the compound, how does the inhibition read?
The inhibition was 76.8% (active).

With `O=C(CSc1nnc(CNC(=O)c2ccc(F)cc2)o1)Nc1ccc2c(c1)OCO2` as the compound, how does the inhibition read?
The inhibition was 8.3% (inactive).

With `N#CC(C(=O)c1ccc(S(=O)(=O)N2CCCCCC2)cc1)c1nc2ccccc2[nH]1` (stereo not drawn) as the compound, how does the inhibition read?
The inhibition was 3% (inactive).

For `CCOC(=O)c1[nH]c2c(c1-c1ccccc1)C(=O)CC(c1ccc(Cl)cc1)C2` (stereo not drawn), which inhibition is on record?
Its inhibition is 2% (inactive).

With `O=C(Nc1cccc2cccnc12)c1cccc(Cl)c1` as the compound, how does the inhibition read?
Its inhibition is 7.6% (inactive).

For `COC(=O)CNC(=O)c1ccccc1F`, which inhibition is on record?
Its inhibition is -2.1% (inactive).

With `Cc1cccc(-n2ncc(Cl)c(Cl)c2=O)c1` as the compound, how does the inhibition read?
The inhibition was 97.5% (active).

Which inhibition does the source give for `O=C(CNC(=O)c1ccc(Br)o1)Nc1ccccc1` here?
Its inhibition is -1.9% (inactive).

For `Cc1nc2nc(C)c(NS(=O)(=O)c3ccc(C(C)(C)C)cc3)c(=O)n2[nH]1`, which inhibition is on record?
Its inhibition is 1.1% (inactive).

With `COC(=O)Nc1nc2ccc(Sc3ccccc3)cc2[nH]1` as the compound, how does the inhibition read?
Its inhibition is 81.4% (active).

With `O=C(c1n[nH]c2c1CCC2)N1CCCC(Nc2cccc(F)c2)C1` (stereo not drawn) as the compound, how does the inhibition read?
Its inhibition is -8.3% (inactive).

Which inhibition does the source give for `Cc1cccc(NC(=O)c2ccc(S(=O)(=O)N(C)CC3CCCO3)cc2)c1C` (stereo not drawn) here?
The inhibition was -2.6% (inactive).

Which inhibition does the source give for `O=C(Nc1nnc(S(=O)(=O)N2CCOCC2)s1)c1cccc(Br)c1` here?
The inhibition was 0.3% (inactive).

For `COc1ccccc1/C=C1\SC(=O)N(CCC(=O)N(C)C2CCS(=O)(=O)C2)C1=O` (stereo not drawn), which inhibition is on record?
The inhibition was -0.8% (inactive).

For `COc1ccccc1C1C2=C(COC2=O)Nc2cc3c(cc21)OCO3` (stereo not drawn), which inhibition is on record?
Its inhibition is 92.2% (active).

Which inhibition does the source give for `CSc1ccccc1OCc1cc(C(=O)N2C[C@H]3CC[C@H]2C3)no1` here?
Its inhibition is 1.9% (inactive).

For `O=c1[nH]cnc(O)c1C(c1ccc(F)cc1)c1c(O)nc[nH]c1=O`, which inhibition is on record?
Its inhibition is -4.2% (inactive).

With `COc1ccccc1-c1nc(C#N)c(N2CCC(C(N)=O)CC2)o1` as the compound, how does the inhibition read?
The inhibition was 0.7% (inactive).

With `CC(C)c1nc2ccc(C(=O)O)cc2[nH]1` as the compound, how does the inhibition read?
The inhibition was -6% (inactive).

For `O=C(Nn1cnnc1)c1cc(Cl)ccc1Cl`, which inhibition is on record?
The inhibition was 1.3% (inactive).

With `Cc1ccc(OCCOc2cccc(/C=N/NC(N)=O)c2)cc1` as the compound, how does the inhibition read?
Its inhibition is 3.9% (inactive).

For `COc1ccc(Nc2cc(Cl)ccc2C(=O)O)cn1`, which inhibition is on record?
The inhibition was -1.3% (inactive).
